Activity calls are given as the source filed them. Rule for the calls: active = hit-call score of the fitted dose curve at least 0.9, where 1 is the maximum; inactive = score below 0.9.
Experiments:
[1] = read-out: Macrophage colony-stimulating factor (MCSF), CSF1 (gene 1435); test: BSK_hDFCGF_MCSF: BioMAP Diversity Plus: hDFCGF Assay for Macrophage colony-stimulating factor (MCSF) Biomarker Activity (AID 2283060); details: primary human foreskin fibroblasts; actives raise or lower the signal
In short: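 ELISA read-out of M-CSF in human dermal foreskin fibroblast cultures, 24 h after chemical dosing; gain or loss of signal fitted bidirectionally relative to DMSO baseline.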

[2] = BSK_hDFCGF_SRB: Viability Assessment in the BioMAP Diversity Plus: hDFCGF Assay (AID 2283061); details: primary human foreskin fibroblasts;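 note: cells exposed to compound for 24 h before the read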
In short: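 Primary human foreskin fibroblasts; 24 h post-dose; fixed 10% TCA, stained 0.1% SRB, A560 read; total protein as overt cytotoxicity measure; curves fit bidirectionally vs DMSO control.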

[3] = read-out: TIMP metallopeptidase inhibitor 1 (TIMP1), TIMP1 (gene 7076); test: BSK_hDFCGF_TIMP1: BioMAP Diversity Plus: hDFCGF Assay for TIMP metallopeptidase inhibitor 1 (TIMP1) Biomarker Activity (AID 2283062); details: primary human foreskin fibroblasts; actives raise or lower the signal
In short: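 ELISA readout of TIMP-1 from human dermal foreskin fibroblast cultures 24 h post-dosing. Curves were fitted in both directions against DMSO baseline, with SRB total-protein staining in parallel cultures as a cytotoxicity check.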

[4] = read-out: Monokine induced gamma interferon (MIG), CXCL9 (gene 4283); test: BSK_hDFCGF_MIG: BioMAP Diversity Plus: hDFCGF Assay for Monokine induced gamma interferon (MIG) Biomarker Activity (AID 2283063); details: primary human foreskin fibroblasts; actives raise or lower the signal
In short: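 Fibroblasts (human foreskin, primary) dosed, 24 h, MIG by ELISA; fit bidirectional vs DMSO.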

[5] = read-out: Matrix Metallopeptidase 1 (MMP1), MMP1 (gene 4312); test: BSK_hDFCGF_MMP1: BioMAP Diversity Plus: hDFCGF Assay for Matrix Metallopeptidase 1 (MMP1) Biomarker Activity (AID 2283064); details: primary human foreskin fibroblasts; actives raise or lower the signal
In short: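 hDFCGF primary fibroblasts (human foreskin); chemical added; 24 h; MMP1 by ELISA; bidirectional fit vs DMSO.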

[6] = read-out: Vascular cell adhesion molecule 1 (VCAM1), VCAM1 (gene 7412); test: BSK_hDFCGF_VCAM1: BioMAP Diversity Plus: hDFCGF Assay for Vascular cell adhesion molecule 1 (VCAM1) Biomarker Activity (AID 2283065); details: primary human foreskin fibroblasts; actives raise or lower the signal;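 for AC50: VCAM-1 protein level quantified by ELISA after 24 h chemical exposure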
In short: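 ELISA read-out of VCAM-1 on human skin fibroblasts, 24 h post-dose; gain or loss of signal fitted bidirectionally against DMSO baseline.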

[7] = read-out: Plasminogen activator inhibitor-1 (PAI1), SERPINE1 (gene 5054); test: BSK_hDFCGF_PAI1: BioMAP Diversity Plus: hDFCGF Assay for Plasminogen activator inhibitor-1 (PAI1) Biomarker Activity (AID 2283066); details: primary human foreskin fibroblasts; actives raise or lower the signal
In short: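 Human foreskin fibroblasts in the hDFCGF system were dosed with compound for 24 h; PAI-1 was quantified by ELISA. Bidirectional curve fitting used DMSO as negative control and baseline.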

[8] = read-out: Intercellular Adhesion Molecule 1 (ICAM1), ICAM1 (gene 3383); test: BSK_KF3CT_ICAM1: BioMAP Diversity Plus: KF3CT Assay for Intercellular Adhesion Molecule 1 (ICAM1) Biomarker Activity (AID 2283067); details: primary human keratinocytes with fibroblasts; actives raise or lower the signal
In short: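 ELISA readout of ICAM-1; KF3CT human skin co-culture (keratinocytes + foreskin fibroblasts), 24 h post-dose; gain/loss fit vs DMSO baseline.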

[9] = read-out: Interferon-gamma inducible Protein 10 (IP10), CXCL10 (gene 3627); test: BSK_KF3CT_IP10: BioMAP Diversity Plus: KF3CT Assay for Interferon-gamma inducible Protein 10 (IP10) Biomarker Activity (AID 2283068); details: primary human keratinocytes with fibroblasts; actives raise or lower the signal
In short: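 Human keratinocyte plus foreskin fibroblast primary co-culture exposed to test chemical for 24 h; IP-10 measured by ELISA. Concentration-response fitted bidirectionally against DMSO control as baseline.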

[10] = BSK_KF3CT_SRB: Viability Assessment in the BioMAP Diversity Plus: KF3CT Assay (AID 2283069); details: primary human keratinocytes with fibroblasts;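 note: total protein by sulforhodamine B staining as a cytotoxicity measure; read 24 h after compound addition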
In short: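 Keratinocytes co-cultured with foreskin fibroblasts (human primary); chemical added, 24 h; fix 10% TCA, stain 0.1% SRB, A560. Bidirectional fit vs DMSO.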

[11] = read-out: Interleukin-1 alpha (IL1a), IL1A (gene 3552); test: BSK_KF3CT_IL1a: BioMAP Diversity Plus: KF3CT Assay for Interleukin-1 alpha (IL1a) Biomarker Activity (AID 2283070); details: primary human keratinocytes with fibroblasts; actives raise or lower the signal
In short: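 Chemicals were dosed onto co-cultured human keratinocytes and foreskin fibroblasts, IL-1a was quantified by ELISA at 24 h, and activity was fitted in both directions relative to DMSO controls.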

[12] = read-out: TIMP metallopeptidase inhibitor 2 (TIMP2), TIMP2 (gene 7077); test: BSK_KF3CT_TIMP2: BioMAP Diversity Plus: KF3CT Assay for TIMP metallopeptidase inhibitor 2 (TIMP2) Biomarker Activity (AID 2283071); details: primary human keratinocytes with fibroblasts; actives raise or lower the signal
In short: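 Human primary keratinocyte/foreskin fibroblast co-culture dosed with chemical and sampled at 24 h. TIMP-2 levels quantified by ELISA; bidirectional fitting against DMSO negative control as baseline.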

[13] = read-out: Transforming growth factor beta 1 (TGFb1), TGFB1 (gene 7040); test: BSK_KF3CT_TGFb1: BioMAP Diversity Plus: KF3CT Assay for Transforming growth factor beta 1 (TGFb1) Biomarker Activity (AID 2283072); details: primary human keratinocytes with fibroblasts; actives raise or lower the signal
In short: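 Human keratinocyte plus foreskin fibroblast primary co-culture, dosed with chemical for 24 h. TGF-b1 quantified by ELISA. Activity fitted bidirectionally against DMSO negative control as baseline.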

[14] = read-out: C-C motif chemokine 2 (Homo sapiens) (UniProt P13500); test: BSK_KF3CT_MCP1: BioMAP Diversity Plus: KF3CT Assay for Monocyte Chemoattractant Protein 1 (MCP1/CCL2) Biomarker Activity (AID 2283073); details: primary human keratinocytes with fibroblasts; actives raise or lower the signal
In short: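 KF3CT skin co-culture (keratinocytes/foreskin fibroblasts), 24 h post-dose; MCP-1 by ELISA; gain/loss of signal fit bidirectionally vs DMSO baseline.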

[15] = read-out: urokinase plasminogen activator (uPA), PLAU (gene 5328); test: BSK_KF3CT_uPA: BioMAP Diversity Plus: KF3CT Assay for urokinase plasminogen activator (uPA) Biomarker Activity (AID 2283075); details: primary human keratinocytes with fibroblasts; actives raise or lower the signal
In short: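 ELISA readout of uPA, analyzed for signal gain or loss relative to DMSO, from a human primary keratinocyte–foreskin fibroblast co-culture measured 24 h after chemical treatment.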

[16] = read-out: CD40, CD40 (gene 958); test: BSK_LPS_CD40: BioMAP Diversity Plus: LPS Assay for CD40 Biomarker Activity (AID 2283076); details: primary human HUVEC with PBMC; actives raise or lower the signal
In short: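 ELISA readout of CD40 in HUVEC/PBMC co-culture (BSK_LPS system), 24 h post-dosing; bidirectional curve fit, DMSO baseline; parallel SRB total-protein staining for cytotoxicity.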

[17] = read-out: E-selectin (Homo sapiens) (UniProt P16581); test: BSK_LPS_Eselectin: BioMAP Diversity Plus: LPS Assay for Eselectin Biomarker Activity (AID 2283077); details: primary human HUVEC with PBMC; actives raise or lower the signal
In short: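 ELISA readout of E-selectin, 24 h post-dose, HUVEC + PBMC co-culture (LPS system). Gain or loss of signal vs DMSO baseline, bidirectional fit.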

[18] = read-out: Interleukin-8 (IL8), CXCL8 (gene 3576); test: BSK_LPS_IL8: BioMAP Diversity Plus: LPS Assay for Interleukin-8 (IL8) Biomarker Activity (AID 2283078); details: primary human HUVEC with PBMC; actives raise or lower the signal
In short: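 HUVEC + PBMC co-culture, LPS-activated; test chemicals dosed, IL-8 read by ELISA at 24 h. Bidirectional curve fit vs DMSO baseline (gain or loss of signal).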

[19] = BSK_hDFCGF_Proliferation: Cell Proliferation Assessment in the BioMAP Diversity Plus: hDFCGF Assay (AID 2283059); details: primary human foreskin fibroblasts;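 note: curves fitted for both rise and fall of signal versus DMSO baseline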
In short: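 Total protein read at 560 nm after 0.1% SRB staining of TCA-fixed human skin fibroblasts, […]. Activity is fitted in both directions relative to DMSO as baseline.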

[20] = read-out: Matrix Metallopeptidase 9 (MMP9), MMP9 (gene 4318); test: BSK_KF3CT_MMP9: BioMAP Diversity Plus: KF3CT Assay for Matrix Metallopeptidase 9 (MMP9) Biomarker Activity (AID 2283074); details: primary human keratinocytes with fibroblasts; actives raise or lower the signal
In short: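 Human keratinocyte/foreskin fibroblast co-culture; compound added; 24 h; MMP-9 by ELISA; bidirectional fit vs DMSO baseline.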

Chain of E-selectin (Homo sapiens) (P16581 whole entry, looked up): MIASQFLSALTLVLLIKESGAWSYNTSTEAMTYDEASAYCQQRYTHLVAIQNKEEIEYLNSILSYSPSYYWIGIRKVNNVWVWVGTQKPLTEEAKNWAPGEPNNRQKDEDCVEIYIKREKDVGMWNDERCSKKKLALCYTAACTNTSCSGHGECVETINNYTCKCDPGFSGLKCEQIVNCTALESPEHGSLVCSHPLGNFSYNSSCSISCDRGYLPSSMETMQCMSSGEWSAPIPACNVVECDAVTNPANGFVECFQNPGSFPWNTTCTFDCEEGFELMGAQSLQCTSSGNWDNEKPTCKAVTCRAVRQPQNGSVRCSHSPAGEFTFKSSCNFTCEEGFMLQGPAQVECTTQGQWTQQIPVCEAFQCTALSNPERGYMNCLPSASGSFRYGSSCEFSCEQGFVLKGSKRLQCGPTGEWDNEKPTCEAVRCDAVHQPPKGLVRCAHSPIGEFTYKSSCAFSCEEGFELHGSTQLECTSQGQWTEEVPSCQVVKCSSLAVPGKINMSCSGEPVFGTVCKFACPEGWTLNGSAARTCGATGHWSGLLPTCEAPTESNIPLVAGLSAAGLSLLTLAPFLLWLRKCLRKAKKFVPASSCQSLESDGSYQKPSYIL

With `c1ccc2c(c1)Nc1ccccc1S2` the AC50 [1] was 9.32 µM (active), the outcome [2] was “inactive” and the outcome [3] was “inactive”. The outcome [4] was “inactive”, the outcome [5] was “inactive” and the AC50 [6] was 20 µM (active). For the same compound, the AC50 [7] was 29.4 µM (active), the outcome [8] was “inactive” and the outcome [9] was “inactive”. For the same compound, the outcome [10] was “inactive”, the outcome [11] was “inactive” and the AC50 [12] was 27.3 µM (active). The outcome [13] was “inactive”, the outcome [14] was “inactive” and the outcome [15] was “inactive”. For the same compound, the outcome [16] was “inactive”, the outcome [17] was “inactive” and the outcome [18] was “inactive”.
For `c1cc2c3c(cccc3c1)CC2`, the outcome [19] was “inactive”, the outcome [1] was “inactive” and the outcome [2] was “inactive”. For the same compound, the outcome [3] was “inactive”, the outcome [4] was “inactive” and the outcome [5] was “inactive”. For the same compound, the outcome [6] was “inactive”, the outcome [9] was “inactive” and the outcome [10] was “inactive”. The outcome [11] was “inactive”, the outcome [12] was “inactive” and the outcome [13] was “inactive”. For the same compound, the outcome [14] was “inactive”, the outcome [15] was “inactive” and the outcome [16] was “inactive”. For the same compound, the outcome [18] was “inactive”.
With `C=CC(=O)OCC(CC)(COC(=O)C=C)COC(=O)C=C` the AC50 [1] was 2.11 µM (active), the AC50 [2] was 1.32 µM (active) and the AC50 [3] was 1.11 µM (active). For the same compound, the AC50 [4] was 1.4 µM (active), the AC50 [5] was 3.85 µM (active) and the AC50 [6] was 1.07 µM (active). The AC50 [7] was 1.08 µM (active), the AC50 [8] was 2.16 µM (active) and the AC50 [9] was 3.17 µM (active). The AC50 [10] was 3.15 µM (active), the AC50 [11] was 2.16 µM (active) and the AC50 [12] was 5.38 µM (active). The AC50 [13] was 2.37 µM (active), the AC50 [14] was 2.35 µM (active) and the AC50 [15] was 3.11 µM (active). For the same compound, the AC50 [16] was 1.35 µM (active) and the outcome [18] was “inactive”.
For `CCOP(=S)(OCC)SCn1nnc2ccccc2c1=O`, the outcome [19] was “inactive”, the AC50 [1] was 20 µM (active) and the outcome [2] was “inactive”. The outcome [3] was “inactive”, the outcome [4] was “inactive” and the outcome [5] was “inactive”. For the same compound, the outcome [6] was “inactive”, the outcome [9] was “inactive” and the outcome [10] was “inactive”. The outcome [11] was “inactive”, the outcome [12] was “inactive” and the outcome [13] was “inactive”. For the same compound, the outcome [14] was “inactive”, the outcome [20] was “inactive” and the outcome [15] was “inactive”. The outcome [16] was “inactive” and the outcome [18] was “inactive”.
For `CCOP(=S)(S)OCC`, the AC50 [19] was 12.6 µM (active), the outcome [1] was “inactive” and the outcome [2] was “inactive”. The outcome [3] was “inactive”, the outcome [4] was “inactive” and the outcome [5] was “inactive”. For the same compound, the outcome [6] was “inactive”, the outcome [9] was “inactive” and the outcome [10] was “inactive”. The outcome [11] was “inactive”, the outcome [12] was “inactive” and the outcome [13] was “inactive”. For the same compound, the outcome [14] was “inactive”, the outcome [20] was “inactive” and the outcome [15] was “inactive”. For the same compound, the outcome [16] was “inactive” and the outcome [18] was “inactive”.
With `[N-]=[N+]=[N-]` the outcome [19] was “inactive”, the outcome [1] was “inactive” and the outcome [2] was “inactive”. For the same compound, the outcome [3] was “inactive”, the outcome [4] was “inactive” and the outcome [5] was “inactive”. For the same compound, the outcome [6] was “inactive”, the outcome [9] was “inactive” and the outcome [10] was “inactive”. The outcome [11] was “inactive”, the outcome [12] was “inactive” and the outcome [13] was “inactive”. The outcome [14] was “inactive”, the outcome [20] was “inactive” and the outcome [15] was “inactive”. The outcome [16] was “inactive” and the outcome [18] was “inactive”.
In the case of `Nc1ccc(Cl)cc1`, the AC50 [19] is reported as 7.71 µM (active), the outcome [1] is reported as “inactive” and the outcome [2] is reported as “inactive”. For the same compound, the outcome [3] was “inactive”, the outcome [4] was “inactive” and the outcome [5] was “inactive”. For the same compound, the outcome [6] was “inactive”, the outcome [9] was “inactive” and the outcome [10] was “inactive”. For the same compound, the outcome [11] was “inactive”, the outcome [12] was “inactive” and the outcome [13] was “inactive”. For the same compound, the outcome [14] was “inactive”, the outcome [20] was “inactive” and the outcome [15] was “inactive”. The outcome [16] was “inactive”, the outcome [17] was “inactive” and the outcome [18] was “inactive”.
